Source: PubChem BioAssay (several laboratories)
Tat transport: E. coli Tat export inhibitors, primary screen, MC4100, TorA-mCherry reporter, fluorescence, single point. inhibition, % at 10 µM. hit rate 0.036% among 340,000;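 active = mean replicate inhibition at least 50% and at least half of replicates individually reaching 50%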;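 note: exported cargo escapes ClpAP degradation while cytoplasmic cargo is degraded and loses fluorescence; 0% = median of neutral control wells and 100% = median of NaSCN control wells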
AddAB inh: growth inhibition of E. coli expressing H. pylori AddAB, primary screen, AddAB inhibitor project, absorbance | AID 435030, 2010 | inhibition, % at 11.9 µM | hit rate 0.29% among 330,000; in the data active = inhibition above about 12%;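 note: 0% = vehicle wells of infected cells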
phage Ecoli inh: growth loss of phage-infected E. coli, primary screen, RecBCD inhibitor project, absorbance, with phage, HTS | inhibition, % at 11.9 µM | AID 651602, 2012 | hit rate 0.26% among 360,000; in the data active = inhibition above about 11%
E coli growth-1: E. coli V3065 growth inhibition, primary screen, counter-screen for AddAB inhibitor project, absorbance, OD600 | inhibition, % at 11.9 µM | hit rate 0.27% among 330,000 | 18 h;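 active = inhibition above the campaign's mean inhibition across all tested compounds plus 3 SD, cut at about 9.9% in these data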;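 note: uninfected addAB+ strain grown without phage in ampicillin broth; 0% = DMSO wells and 100% = ciprofloxacin 0.95 µg/ml wells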
E coli growth-2: E. coli growth inhibition, primary screen, OD600; hit rate 0.21% among 330,000; AID 1053175, 2014; Escherichia coli growth, 23 h; hits give low values; OD600 absorbance (concentration not given with the values);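 active = OD600 absorbance below the run mean of sample wells minus 3.6 SD, in any replicate, cut at about 0.56 in these data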
AddAB conf: growth loss of phage-infected E. coli expressing H. pylori AddAB, confirmation, AddAB inhibitor project, absorbance, E. coli V3065, T4 phage, triplicate; hit rate 64% among 880; OD; T4 phage with gene 2 nonsense mutations; shares compounds with AddAB inh; inhibition, % at 11.9 µM;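 active = mean inhibition above a set limit taken from the earlier primary screen, cut at about 13% in these data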;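 note: higher means less bacterial growth since AddAB block lets phage replicate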
RecBCD counter: growth loss of RecBCD+ E. coli with mutant T4 phage, counter-screen for AddAB inhibitor project, absorbance, V66 E. coli | shares compounds with AddAB inh | OD growth | inhibition, % at 11.9 µM | hit rate 73% among 880;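 active = mean inhibition above the mean of solvent-only control wells plus 3 SD, cut at about 4% in these data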;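 note: optical density read after an 18 h incubation at 37 °C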
Bact viability: bacterial viability inhibition counter-screen, confirmation, counter-screen for AddAB inhibitor project, absorbance; inhibition, % at 11.9 µM; absorbance (AddAB counterscreen); shares compounds with AddAB inh; AID 488956, 2010; hit rate 35% among 880; in the data active = inhibition above about 25%
RecBCD conf: growth loss of phage-infected RecBCD+ E. coli, confirmation, RecBCD inhibitor project, absorbance, E. coli V66, T4 gene 2 phage. shares compounds with phage Ecoli inh. E. coli V66 + T4 2- phage, growth OD. inhibition, % at 11.9 µM. hit rate 45% among 890;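 active = mean inhibition over triplicates exceeding the hit threshold derived in the original primary screen, cut at about 11% in these data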
Ecoli viability: E. coli viability inhibition, counter-screen for RecBCD inhibitor project, absorbance, high throughput. shares compounds with phage Ecoli inh. absorbance (OD) growth. inhibition, % at 11.9 µM. hit rate 29% among 890; in the data active = inhibition above about 20%;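 note: E. coli strain V66 grown with compound alone and no phage infection; 0% = bacteria with DMSO vehicle only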
AddAB phage OD: growth loss of phage-infected AddAB-carrying E. coli, confirmation, counter-screen for RecBCD inhibitor project, absorbance, E. coli V3065, T4 phage; AID 651984, 2013; E. coli expressing H. pylori AddAB + T4 phage, OD growth; gene 2 mutant T4, recBCD-deleted host; hit rate 45% among 890; inhibition, % at 11.9 µM; shares compounds with phage Ecoli inh;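 active = mean inhibition above the solvent-only control wells' mean plus 3 SD, cut at about 22% in these data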;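 note: higher means less bacterial growth from phage killing when AddAB is blocked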
* hit, by the source's call; ! = not confirmed by another sample. This is a sample that favours compounds with a hit; in the whole collection about 0.5% have one here.

`O=C(NC(NC(=S)Nc1ccc(Cl)cc1)C(Cl)(Cl)Cl)c1ccco1` (stereo not drawn) gave Tat transport -52.5, AddAB inh 18.2*, phage Ecoli inh 20.3*, E coli growth-1 15.4*, AddAB conf 14.0*, RecBCD counter 18.4*, Bact viability 18.3, RecBCD conf 10.1, Ecoli viability 14.9 and AddAB phage OD 16.3.
`COc1ccc(OC)c(NC(=O)C2CC(=O)N(CCc3ccc(F)cc3)C2)c1` (stereo not drawn) gave Tat transport 4.7.
Screening Cc1c(Cl)cccc1NC(=S)N1CCN(c2ncccn2)CC1 returned Tat transport -8.0, AddAB inh 1.2, phage Ecoli inh 3.2, E coli growth-1 -2.9 and E coli growth-2 0.685.
`c1cnc2c(c1)ccc1cccnc12` gave Tat transport -1.4, AddAB inh 12.3*!, phage Ecoli inh 12.0*, E coli growth-1 12.2*!, E coli growth-2 0.328*, AddAB conf 13.4*, RecBCD counter 19.7*, Bact viability 7.1, RecBCD conf 9.5, Ecoli viability 10.3 and AddAB phage OD 6.5.
Screening Nc1ccc(S(=O)(=O)Nc2ccc(Cl)nn2)cc1 returned Tat transport -1.1, AddAB inh 19.5*, phage Ecoli inh 16.0*, E coli growth-1 12.1*, E coli growth-2 0.591, AddAB conf 19.4*, RecBCD counter 11.1*, Bact viability 29.9*, RecBCD conf 11.6*, Ecoli viability 8.4 and AddAB phage OD 39.3*.
`CCn1cc(C(=O)OC)c(=O)c2ccc(C)nc21` gave Tat transport 2.9, AddAB inh 1.6, phage Ecoli inh 3.7, E coli growth-1 3.0 and E coli growth-2 0.701.
`NC(=O)COc1ccc2cc(-c3ccccc3)c(=O)oc2c1` gave Tat transport 0.7, AddAB inh 3.2, phage Ecoli inh -3.2, E coli growth-1 -0.8 and E coli growth-2 0.703.
`CCOC(=O)c1sc(NC(=O)Nc2ccccc2Cl)cc1C` gave Tat transport -3.8, AddAB inh 4.4, phage Ecoli inh 7.7, E coli growth-1 6.0 and E coli growth-2 0.704.
For COc1cccc(-c2c(C(=O)O)cc(O)c3ccc(OC)cc23)c1 the results were Tat transport -0.7, phage Ecoli inh -0.3 and E coli growth-2 0.729.
Screening C[C@H]1c2cccc(O)c2C(=O)C2C(=O)C3(O)C(=O)C(C(N)=O)C(=O)[C@@H](N(C)C)[C@@H]3[C@@H](O)[C@@H]21 (stereo partly drawn) returned Tat transport 148.5*, AddAB inh 100.3*, phage Ecoli inh 97.8*, E coli growth-1 100.1*, AddAB conf 100.5*, RecBCD counter 100.0*, Bact viability 100.8*, RecBCD conf 99.2*, Ecoli viability 99.9* and AddAB phage OD 101.5*.
